From PubChem BioAssay (Tox21)
Results filed as inconclusive are left out. Unmarked numbers belong to inactive results. Activity calls are given as the source filed them. The call rests on the fitted dose curve.

The compounds below were run against 5-hydroxytryptamine receptor 2A (Homo sapiens) (UniProt P28223) (assay: 5-hydroxytryptamine receptor 2A (HTR2A) small molecule agonists, cell-based qHTS assay (AID 1963587; further: nearly all actives have a fitted effect of over 30% in size)). Conditions: HTR2A-CHO cells, calcium flux fluorescence, agonist mode; series mostly up to 76.8 µM; activation: at the top concentration.
From the text: National Center for Advancing Translational Sciences [NCATS]
Division of Preclinical Innovation [DPI]
U.S. Environmental Protection Agency [EPA]
National Institutes of Environmental Health Sciences [NIEHS]
National Toxicology Program [NTP]
U.S. Food and Drug Administration [FDA]
The HTR2A receptor is a subtype of the 5-HT2 receptor that belongs to the serotonin receptor family and is a G protein-coupled receptor (GPCR). The HTR2A-CHO cell line stably expressing human 5-hydroxytryptamine receptor 2A (HTR2A) can be used for screening agonists of interactions between 5-HT2 and its ligands. The HTR2A-CHO calcium flux assay is a homogeneous fluorescence-based assay for detecting the intracellular calcium level using FDSS kinetic plate reader system.
HTR2A-CHO cells were dispensed at 2000 cells/3uL/well in 1536-well black-clear bottom plates using a Multidrop Dispenser. After the assay plates were incubated at a 37 C/5% CO2 incubator for 18 h, 3 uL of Dye Loading Buffer was transferred to the assay plate by a Flying Reagent Dispenser. The assay plates were incubated at 37 C for 1h. For agonist mode, 23 nL of compounds dissolved in DMSO, positive controls or DMSO only was transferred to the assay plate by a pin tool. The fluorescence intensity in the plates was measured using FDSS 7000EX kinetic plate reader for 2 min at 1 sec intervals.
On the % scale 0 is the no-effect control and ±100 the full control effect; potency means the concentration at half of the fitted maximal effect.

Sequence of 5-hydroxytryptamine receptor 2A (Homo sapiens) (P28223 whole entry, looked up): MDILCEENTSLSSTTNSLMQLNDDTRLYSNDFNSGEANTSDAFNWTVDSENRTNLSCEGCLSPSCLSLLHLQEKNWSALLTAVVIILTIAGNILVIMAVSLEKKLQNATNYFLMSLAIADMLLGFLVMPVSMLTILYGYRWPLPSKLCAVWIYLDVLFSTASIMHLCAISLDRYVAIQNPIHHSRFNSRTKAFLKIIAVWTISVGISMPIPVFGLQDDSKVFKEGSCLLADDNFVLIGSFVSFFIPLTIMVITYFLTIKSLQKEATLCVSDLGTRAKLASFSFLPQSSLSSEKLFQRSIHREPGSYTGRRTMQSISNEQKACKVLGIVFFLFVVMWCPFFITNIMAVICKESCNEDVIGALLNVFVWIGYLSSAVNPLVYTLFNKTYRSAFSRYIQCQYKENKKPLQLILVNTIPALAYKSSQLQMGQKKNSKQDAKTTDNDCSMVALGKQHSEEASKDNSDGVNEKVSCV

SMILES	activation	Potency
COc1cc(C=O)cc2c1[C@H](COC(N)=O)[C@]1(OC(C)=O)ON2C[C@H]2[C@@H]1N2C(C)=O	-1.75%	–
CN1COCN(Cc2cnc(Cl)s2)/C1=N\[N+](=O)[O-]	11.3%	–
COC(=O)c1cc(Oc2ccc(Cl)cc2Cl)ccc1[N+](=O)[O-]	-0.605%	–
CON(C)C(=O)Nc1ccc(Br)cc1	-8.74%	–
CC(C)(C)c1ccc(OP(=O)(Oc2ccccc2)Oc2ccccc2)cc1	16.1%	–
Nc1ccccc1-c1ccccc1	0.225%	–
NC1CCC(CC2CCC(N)CC2)CC1 (stereo not given)	–	19.2 µM (active)
COc1cccc2c1cc([N+](=O)[O-])c1c(C(=O)O)cc3c(c12)OCO3	15.7%	–
Oc1ccc2ccc3cccc4ccc1c2c34	16.8%	–
Nc1nc(N)nc(N)n1	0.677%	–
CCOP(=S)(NC(C)C)Oc1ccccc1C(=O)OC(C)C (stereo not given)	12.9%	–
CCN(CC)CCOC(=O)C(C)(c1ccccc1)c1ccccc1	11.9% [at 35.6 µM]	–
CCCC[N+](CCCC)(CCCC)CCCC	-0.45%	–
CC(CCc1ccccc1)NC(C)C(O)c1ccc(O)cc1 (stereo not given)	-11.6% [at 35.6 µM]	–
O=c1c(C2CC(c3ccc(-c4ccc(Br)cc4)cc3)Cc3ccccc32)c(O)sc2ccccc12 (stereo not given)	2.87% [at 35.6 µM]	–
O=CNC(N1CCN(C(NC=O)C(Cl)(Cl)Cl)CC1)C(Cl)(Cl)Cl (stereo not given)	10.6%	–
CNC(=O)Oc1cc(C)c(N(C)C)c(C)c1	0.349%	–
CC1CN1P(=O)(N1CC1C)N1CC1C (stereo not given)	2.89%	–
CN1CCN(C(=O)O[C@H]2c3nccnc3C(=O)N2c2ccc(Cl)cn2)CC1	-1.95% [at 35.6 µM]	–
O=C(O)COc1nc(Cl)c(Cl)cc1Cl	-2.68%	–

SMILES	activation	Potency
C[C@H]1[C@@H]2Cc3ccc(O)cc3[C@@]1(C)CCN2C	-14.6% [at 199 µM]	–
C#CC(C)(C)O	-0.0765%	–
CS(=O)(=O)c1cc(C(F)(F)F)ccc1C(=O)c1cnoc1C1CC1	0.18%	–
CC(=O)OC(c1ccccc1)C(Cl)(Cl)Cl (stereo not given)	-7.02%	–
O=[N+]([O-])[O-].[Tl+]	-0.0766%	–
Oc1ccc(C2(c3ccc(O)cc3)c3ccccc3-c3ccccc32)cc1	15.1%	–
CCCCn1cc[n+](C)c1 (tested in a mixture with another compound)	-0.436%	–
Cc1c(Cl)c(=O)oc2cc(OP(=O)(OCCCl)OCCCl)ccc12	-1.35% [at 35.6 µM]	–
CSCCCN=C=S	1.38%	–
N#CCCSCCC#N	1.13%	–
COc1cc(CCN)cc(OC)c1OC	–	0.0752 µM (active)
Nc1ccc(Sc2ccc(N)cc2)cc1	-0.431%	–
CNC(=O)Oc1ccc(N(C)C)c(C)c1	0.173%	–
C=C(C)C(=O)OCCCCOC(=O)C(=C)C	-0.297%	–
CCOC(=O)CC(=O)CCl	-1.64%	–
CN(N=O)c1ccc([N+](=O)[O-])cc1	-1.69%	–
CCCCNP(N)(N)=S	-2.32%	–
CC(Cl)CN(C)C (stereo not given)	-0.0951%	–
OCCCBr	3.65%	–
CC(C)C(Nc1ccc(C(F)(F)F)cc1Cl)C(=O)OC(C#N)c1cccc(Oc2ccccc2)c1 (stereo not given)	0.0867%	–
